# An excerpt weighted towards active compounds, which were near 2.5% of everything screened.
# EBV LMP1 NFkB – EBV LMP1-driven NF-kappaB luciferase reporter inhibitors, primary screen, cell-based, luminescence, single point | LMP1-induced NF-kappaB luciferase reporter cells | actives 0.69% (n = 350,000) | inhibition, % at 12.5 µM; in the data active means inhibition above about 41%; inconclusive means no clear call, values can overlap the other calls
# EWS-Fli inh – EWS/Fli-driven NR0B1 reporter inhibitors, primary screen, A673 cells, NR0B1 luciferase, luminescence, MLPCN library. viability-normalised. inhibition, % at 12.6 µM. actives 0.67% (n = 350,000). AID 651661, 2012;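 active means mean inhibition of at least 50% after viability correction, with every replicate also passing that limit; inconclusive means mean reaches 50% but only one of two replicates passes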;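 further: firefly luciferase signal divided by Alamar Blue viability fluorescence both relative to DMSO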
# TWEAK-Fn14 inh – inhibitors of TWEAK-Fn14 signaling, primary screen, luciferase reporter cells, uHTS | TWEAK-stimulated Fn14 reporter cells, luciferase luminescence, 8 h | inhibition, % at 10 µM | actives 2% (n = 360,000); in the data active means inhibition above about 50%
# TROY NFkB inh – inhibitors of TROY-driven NF-kB signaling, primary screen, Q293 LMP1-TROYcd cells, NF-kB luciferase, uHTS; Q293 LMP1-TROYcd NF-kB luciferase reporter, 4 h; inhibition, % at 10 µM; actives 0.98% (n = 360,000);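 active means compounds whose plate-normalised and pattern-corrected inhibition of the luciferase reporter signal at the single screening dose is 50% or more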
# LGR2 antag – inhibitors of bursicon-induced LGR2 CRE-luciferase signal, primary screen, cell-based, HEK293, CRE-luciferase reporter, bursicon stimulation; actives 0.35% (n = 380,000); AID 720647, 2013; bursicon-stimulated, 4 h; Drosophila bursicon receptor LGR2 (rickets); inhibition, % at 9.99 µM;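 active means drop in luminescence signal, shown as inhibition above about 50% in the replicate tests, limit read from the data, passing the limit was not always enough; inconclusive means probably only some replicates passing the limit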;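 further: agonist challenge used bursicon conditioned medium at about half maximal strength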
# Hits are given with their value; . = inactive; ? = inconclusive; / = no result shown.
SMILES,EBV LMP1 NFkB,EWS-Fli inh,TWEAK-Fn14 inh,TROY NFkB inh,LGR2 antag
CC(C)c1ccc(CNNC(=O)c2ccccc2)cc1,.,.,.,.,.
CC(=O)c1cccc(NC(=O)COc2cc3oc(=O)c(CC(C)O)c(C)c3cc2Cl)c1 (configuration not stated),.,.,60,.,.
CO[C@H](CN(C)C(=O)c1ccccc1F)[C@H](C)CN([C@@H](C)CO)S(=O)(=O)c1ccc(Cl)cc1,/,.,/,/,.
N#C/C(N=Nc1ccccc1O)=N\Nc1ccccc1O,.,.,87.5,.,.
CN(C)C(=O)C[C@H]1C=C[C@H](NS(=O)(=O)c2ccccc2)[C@H](CO)O1,/,.,/,/,.
COc1cccc(/C=N/NC(=O)c2c(C)nc3ccc(Cl)cn23)c1O,61,.,.,.,.
O=C1/C(=C/c2ccccc2O)SC(=S)N1Cc1cccnc1,.,.,.,.,82.8
Cc1cc(C)c(S(=O)(=O)N2CCN(C(=O)c3ccccc3OCc3c(C)noc3C)CC2)c(C)c1,46,.,.,.,.
COc1ccc(S(=O)(=O)N2CCOCC2)cc1NC(=O)COC(=O)CCS(=O)(=O)c1ccc(C)cc1,68,.,.,.,.
Cc1ccc(S(=O)(=O)c2ncccc2[N+](=O)[O-])cc1,.,.,94.8,52.9,.
C[C@@H]1CN([C@@H](C)CO)C(=O)c2c(c3ccccc3n2C)-c2ccccc2CO[C@H]1CN(C)S(=O)(=O)Cc1ccccc1,/,.,/,/,.
Cc1ccc(S(=O)(=O)N2CCOCC2)cc1NC(=O)CN1CCN(C)CC1,.,.,.,.,.
O=C(Cc1ccccc1)NNC1=NS(=O)(=O)c2ccccc21,.,.,53,.,.
O=C(CSc1ccc(-c2ccc(Cl)cc2)nn1)Nc1ccc2c(c1)OCCO2,.,.,.,62.1,.
O=C(Nc1cccc(C(F)(F)F)c1)c1cccc2c(-c3cccnc3)coc12,/,/,.,.,/
Cc1ccc(S(=O)(=O)c2ncccc2N)cc1,.,.,.,.,.
Cc1ccc(S(=O)(=O)N2[C@@H](c3ccccc3)C(C(=O)O)=CC[C@H]2c2ccc(Cl)c(Cl)c2)cc1,.,.,.,.,.
Cc1nc(C)c(C(=O)Nc2ccccc2)s1,.,/,.,.,.
COCC(=O)N1[C@@H]2CN(C(=O)c3ccccc3)c3ccccc3[C@@H]2[C@@H]1CO,/,.,/,/,.
CC(C)(C)c1ccc(NC(=O)N2CCN(c3ccc([N+](=O)[O-])cn3)CC2)cc1,.,.,58.8,.,.
COc1ccc(/C=C/c2noc(-c3ccccc3O)n2)cc1,.,/,55.7,.,.
Cc1c(C(=O)NCc2ccc3c(c2)OCO3)oc2ccc(S(=O)(=O)N3CCCCCC3)cc12,.,/,.,.,/
COc1ccc(C(c2c(NC(=O)c3ccco3)sc(C)c2C)N2CCOCC2)cc1 (configuration not stated),.,.,83,52,.
O=C1/C(=C\c2cccc([N+](=O)[O-])c2O)SC(=S)N1Cc1ccccc1,.,.,69.0,.,.
C[C@H]1CN([C@@H](C)CO)C(=O)c2cc(C#CC3CCCCC3)cnc2O[C@@H]1CN(C)S(=O)(=O)c1ccc(F)cc1,/,.,/,/,.
SMILES,EBV LMP1 NFkB,EWS-Fli inh,TWEAK-Fn14 inh,TROY NFkB inh,LGR2 antag
CCOC(=O)CC1CCCCN1C(=O)c1cc(COc2cccc3cnccc23)on1 (configuration not stated),.,.,62.4,.,.
Cc1ccc(-c2ccc3c(c2)O[C@@H](CN(C)C)[C@@H](C)CN([C@@H](C)CO)S3(=O)=O)cc1,/,.,/,/,.
CCCC#Cc1cnc2c(c1)C(=O)N([C@H](C)CO)C[C@@H](C)[C@@H](CN(C)C(=O)c1ccccc1)O2,/,.,/,/,.
CCCC(=O)Nc1ccc2c(c1)C(=O)N(C)C[C@@H](OC)[C@H](C)CN(C(=O)Cc1ccccn1)[C@H](C)CO2,/,.,/,/,.
CC(=O)N(C)C[C@H]1Oc2ncc(-c3ccc(C#N)cc3)cc2C(=O)N([C@H](C)CO)C[C@@H]1C,/,.,/,/,.
CCC(CC)COC(=O)C1=C(C)NC(=O)NC1c1ccccc1Br (configuration not stated),.,.,80.6,.,.
CC(Sc1nccn1C)C(=O)NC1(C#N)CCCCC1 (configuration not stated),.,.,.,.,.
COc1cccc(/C=N/NC(=O)c2ccc(-c3ccccc3)cc2)c1O,57,/,.,.,/
Cc1cc(COc2ccccc2)oc1C(=O)O,.,.,90,58,.
CCCC(=O)NC(NC(=S)Nc1ccc(N=Nc2ccccc2)cc1)C(Cl)(Cl)Cl (configuration not stated),.,.,76,.,/
N#Cc1ccccc1Cn1cc(/C=C/[N+](=O)[O-])c2ccccc21,.,.,.,.,68.8
C[C@H](O)C#Cc1ccc2c(c1)O[C@H](CN(C)Cc1ccc(-c3ccccc3)cc1)[C@H](C)CN([C@@H](C)CO)S2(=O)=O,/,.,/,/,.
O=c1cc(NCc2ccccc2)nc2ccccn12,.,.,.,.,.
O=C(c1cc(-c2ccc(Br)cc2)on1)N1CCOCC1,.,.,55,.,.
COc1ccc(NC(=O)CN2C(=O)NC(C)(C3CCCCC3)C2=O)c(OC)c1 (configuration not stated),.,.,.,.,.
COc1cccc(/C=C2/CCC(CN(C)C)C2=O)c1 (configuration not stated),.,.,85.7,.,/
CN1c2ccc(-c3ccc(C#N)cc3)cc2[C@H]2[C@H](CCN2C(=O)C2CCCCC2)[C@@H]1CO,/,.,/,/,.
C[C@H]1CN([C@@H](C)CO)C(=O)c2cc(NS(=O)(=O)c3ccc(Cl)cc3)ccc2O[C@H]1CN(C)C(=O)Nc1cccc2ccccc12,/,.,/,/,.
Clc1ccccc1CSc1nnc([C@@H]2CCCN2)o1,.,.,.,.,.
Cc1ccc(NS(=O)(=O)c2ccc(Cl)c(C(=O)Nc3ccccc3-c3nc4ccccc4[nH]3)c2)cc1C,.,/,91,.,.
O=C(NC(=O)c1ccccc1O)c1ccc2c(c1)CCO2,.,.,53.8,.,/
O=C1C=C(O)c2cccc(O)c2C1=O,.,.,.,.,/
CCCC(=O)Nc1ccc2c(c1)C(=O)N(C)C[C@@H](OC)[C@@H](C)CN(Cc1cncnc1)[C@H](C)CO2,/,.,/,/,.
CCn1c(=NC(=O)c2ccc(S(=O)(=O)N3CCOCC3)cc2)sc2cccc(OC)c21,.,/,60,.,/
COc1ccc(/C=N/Nc2nc3ccccc3s2)cc1O,.,.,74,60,86
C[C@H](CO)N1C[C@H](C)[C@H](CN(C)S(=O)(=O)c2ccc(Cl)cc2)Oc2ccc(NC(=O)CCCN(C)C)cc2CC1=O,/,.,/,/,.
CC(C)NC(=O)N(C)C[C@H]1Oc2ccc(NS(=O)(=O)c3ccccc3)cc2CC(=O)N([C@@H](C)CO)C[C@H]1C,/,.,/,/,.
CCOC(=O)C(=Cc1ccc(-n2ccnc2)cc1)C(=O)OCC,.,.,95.9,63.8,.
O=C(Nc1ccncc1)c1cncc(Br)c1,.,/,.,.,/

# Source: PubChem BioAssay
